Screens as filed in PubChem BioAssay.
SKKanGAS inh = SKKanGAS growth inhibition; AID 1662; S. pyogenes SKKanGAS, kanamycin growth, BacTiter-Glo, 6 h; inhibition, % at 7.5 µM; 300,000 compounds, 1.3% hits;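 active = mean replicate score, as percent of positive control median, at least 50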;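 note: strain carries kanamycin resistance gene driven by streptokinase promoter and grows in 40 µg/ml kanamycin; loss of luminescence reflects streptokinase promoter inhibition or plain growth inhibition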
TIM10 inh = growth inhibitors of TIM10 yeast strain; inhibition, % at 10 µM; 330,000 compounds, 1.4% hits; AID 463195; S. cerevisiae TIM10 strain growth, BacTiter-Glo luminescence, 24 h;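 active = inhibition of 40% or more at the single tested concentration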;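 note: wild-type TIM10 isogenic control strain grown at permissive 25 °C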
tim23-1 inh = tim23-1 yeast growth inhibition; 330,000 compounds, 1.3% hits; S. cerevisiae tim23-1 growth, BacTiter-Glo luminescence, 24 h; inhibition, % at 20 µM;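 active = growth inhibition of the mutant yeast at or above 50%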;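 note: temperature-sensitive mutant grown at 25 °C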
tim10-1 inh = tim10-1 yeast growth inhibition | 330,000 compounds, 2.2% hits | inhibition, % at 20 µM | AID 463190 | S. cerevisiae tim10-1 ts strain growth, BacTiter-Glo, 24 h;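 active = inhibition of at least 40%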;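 note: mutant grown at 25 °C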
EBI2 antag = blocks human EBI2 receptor beta-arrestin signaling; AID 651636; inhibition, % at 5 µM; 360,000 compounds, 0.81% hits; P32249; EBI2 beta-arrestin recruitment, luminescence, 7a,25-OHC stimulated; in the data active = inhibition above about 38%;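 note: enzyme fragment complementation signal reports receptor beta-arrestin coupling in cells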
Target sequence (P32249 whole entry, looked up, the tested form may be a part): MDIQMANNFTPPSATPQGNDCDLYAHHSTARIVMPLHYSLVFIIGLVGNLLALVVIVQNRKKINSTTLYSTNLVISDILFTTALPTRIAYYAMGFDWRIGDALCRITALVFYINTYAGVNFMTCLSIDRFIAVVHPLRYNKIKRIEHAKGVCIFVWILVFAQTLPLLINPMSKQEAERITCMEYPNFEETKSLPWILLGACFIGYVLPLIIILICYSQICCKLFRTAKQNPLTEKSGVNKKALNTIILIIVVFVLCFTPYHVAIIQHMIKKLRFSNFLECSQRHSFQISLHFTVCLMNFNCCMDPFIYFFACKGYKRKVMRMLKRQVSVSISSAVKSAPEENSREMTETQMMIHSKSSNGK
PfHsp90 yeast 2 = growth inhibition of yeast expressing Plasmodium Hsp90; S. cerevisiae expressing PfHsp90, BacTiter-Glo ATP, 48 h; yeast lacking PDR1 and PDR3 efflux regulators; inhibition, % at 9.4 µM; 310,000 compounds, 0.32% hits; AID 504621;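 active = every replicate shows inhibition above about 80%, whatever the replicate mean, limit read from the data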
A number is an active result; 0 = inactive; - = no result shown. Compounds with a hit are over-represented: about 4.7% of the library has one in this group of screens.

SMILES	SKKanGAS inh	TIM10 inh	tim23-1 inh	tim10-1 inh	EBI2 antag	PfHsp90 yeast 2
CCOC(=O)C1=NN(C(=O)c2ccc(OC)cc2)C(O)(c2ccc(Cl)cc2)C1 (stereo not drawn)	53	0	0	0	0	0
OC[C@@H]1CN(Cc2ccncc2)C[C@H](n2cnc3c(NC4CC4)ncnc32)O1	-	-	-	-	0	-
COc1cc(C2C=C(c3cccs3)Nc3ncnn32)cc(OC)c1OC (stereo not drawn)	-	-	-	-	0	0
CCCC(=O)OCCNc1cc(Sc2nccn2C)c2nonc2c1[N+](=O)[O-]	0	-	-	-	49	0
CC(Oc1ccccc1)C(=O)N1CCC2(CC1)Oc1ccc(F)cc1C(=O)C21CC(c2ccccc2)=NO1 (stereo not drawn)	0	0	0	0	50	0
C/C(=N/NS(=O)(=O)c1ccc(Cl)cc1)c1cccc(NC(=O)c2ccc(Cl)cc2Cl)c1	64	0	0	0	0	0
COc1ccc(C(=O)CSc2[nH]c(=O)cc(C(F)(F)F)c2C#N)cc1	65.7	0	0	0	0	0
CN1CCCC(OC(=O)c2ccccc2Br)C1 (stereo not drawn)	0	0	0	0	0	0
COCCNC(=S)N1CCC(NC(=O)c2ccco2)CC1	0	0	0	0	0	-
CCOc1ccccc1/C=N/NC(=O)C[n+]1ccccc1	-	0	0	0	0	0
OCC(O)CNC(=S)NC1CCCCC1 (stereo not drawn)	-	0	0	0	0	0
O=C(NNc1c(Cl)cccc1Cl)c1c(F)cccc1Cl	51	0	0	0	0	0
COc1cccc(/C=N/Nc2cc(-n3nc(C)cc3-c3ccccc3)ncn2)c1O	117	0	0	0	0	0
Clc1cc(CSc2ccccc2)nc(-c2ccccc2)n1	58	0	0	0	0	0
O=C1CCCc2oc3c(cc(NS(=O)(=O)c4ccc5c6c(cccc46)C(=O)N5)c4ccccc43)c21	54	0	0	0	0	0
O=c1c2ccccc2n(Cc2ccc(Cl)cc2)c(=O)n1Cc1ccco1	0	0	0	0	77	0
O=C(COC(=O)c1ccccc1S(=O)(=O)N1CCCCC1)NCC(F)(F)F	0	0	0	0	0	0
COc1cc(N2C(=O)C=CC2=O)c(OC)cc1Cl	0	0	0	0	0	109.4
CC(C)(C)c1ccccc1OCCCCCn1ccnc1	63	0	0	0	0	0
COc1cc2cc(-c3ccc(OC)c(OC)c3C)nc(N)c2cc1OC	0	0	0	0	0	-
Cc1cc(/C=C2\SC(=S)N(C)C2=O)c(C)n1-c1ccccc1O	88	0	0	0	0	0
O=C(Nc1nc2ccccc2[nH]1)c1cccc(Cl)c1	64	0	0	0	0	0
Cc1cc(C)c(S(=O)(=O)N(C)CC(=O)NCc2ccncc2)c(C)c1	0	0	0	0	0	0
CCOC(=O)COc1ccc2nsnc2c1	0	0	0	0	0	0
Cn1c2ccccc2c(=O)c2cc(C#Cc3ccc(N)cc3)ccc21	84.5	0	0	0	0	0
SMILES	SKKanGAS inh	TIM10 inh	tim23-1 inh	tim10-1 inh	EBI2 antag	PfHsp90 yeast 2
CC1CC(C)CN(C(=O)COc2ccc([N+](=O)[O-])cc2Cl)C1 (stereo not drawn)	0	0	0	0	0	0
CCS(=O)(=O)N1Cc2ccccc2CC1C(=O)Nc1ccc(F)cc1 (stereo not drawn)	0	0	0	0	0	0
O=C(Nc1nc2ccccc2n1CCOc1ccccc1)c1ccco1	77	0	0	0	0	0
Cc1ccc(C(=O)N/N=C(\CC(C)C)c2ccccc2)cc1	0	0	0	0	0	0
Cc1c(N2C(=O)CSC2c2ccco2)c(=O)n(-c2ccccc2)n1C (stereo not drawn)	0	0	0	0	0	0
COc1ccc(-c2oc(NC(=O)CSc3ncn[nH]3)c(C#N)c2-c2ccc(OC)cc2)cc1	70	0	0	0	0	0
Cc1ccc(C(=O)c2c(C)oc3c2C(=O)C(=O)c2ccccc2-3)cc1	93	0	0	0	0	-
CN(CC(=O)Nc1ccc(F)cc1)C(=O)c1cc(-c2cccs2)nn1-c1ccccc1	-	0	0	0	0	0
CCOC(=O)c1ccc(N2C(=O)CC(N3CCC(O)(c4ccc(Cl)cc4)CC3)C2=O)cc1 (stereo not drawn)	0	0	0	0	0	101
